A selection follows.
aSyn UTR act: Activators via SNCA 5'UTR binding, MLPCN | alpha-synuclein 5'UTR reporter, activators screen | activity score, % (tested at 7.5 µM), hits read low | actives 7.1% (n = 300,000); in the data active means activity score below about -60%
Active calls of the source: *.

SMILES	aSyn UTR act
COCCNc1nc(N)c([N+](=O)[O-])c(NC2CCCCC2)n1	68
CCCCOC(=O)c1cc(-c2ccc(/C=N/n3cnnc3)o2)ccc1Cl	-74*
CCOC(=O)c1sc(Nc2nc3c(OC)cccc3s2)cc1C	-196*
Cc1[nH]nc2c1C(c1ccc(-c3ccc(Cl)cc3)o1)C(C#N)=C(N)O2 (stereo not drawn)	-63*
O=C(N/N=C/c1ccc(N2CCOCC2)s1)c1ccccc1Cl	-116*
COc1ccc(C(=O)Cn2cnc3ccccc3c2=O)c(OC)c1	-96*
Cc1cccc(NC(=O)c2cnc3sccn3c2=O)n1	-116*
O=C(Nc1nc2ccsc2c(=O)s1)c1ccc(F)cc1Cl	-117*
O=C(NCc1ccco1)/C(=C/c1cccc(C(F)(F)F)c1)c1nc2ccccc2[nH]1	-84*
COc1ccc(N2CCN(C(=O)C3(C)CC3(Cl)Cl)CC2)cc1 (stereo not drawn)	-82*
COc1cc(CNc2ccc3[nH]c(=O)[nH]c3c2)ccc1OCc1ccccc1	-86*
CCCCN(CC)CCNC(=O)c1cc2c(=O)n(C)c3ccccc3c2s1	-67*
CCOC(=O)C1(CCOC)CCN(Cc2nc(C(C)C)cs2)CC1	-67*
COc1ccc(-c2cn3ccc4ccccc4c3n2)cc1	-103*
COc1ccc(C(=O)NNC(=O)c2ccccn2)cc1	79
COCCN=C1NN=C(c2ccc(C)c([N+](=O)[O-])c2)CS1	-108*
CCOC(=O)c1sc(Nc2nc3c(F)cccc3s2)cc1C	-280*
COc1ccc(/C=C/C(=O)NC(=S)N2CCN(c3ccccc3OC)CC2)cc1	-160*
Cc1cccc(Nc2ccc(NCc3ccccc3)nn2)c1	-110*
Cc1c(C(=O)N(C)c2cccc(Cl)c2)cnn1-c1ccccc1	-104*
S=c1sc2c(Cl)ncnc2n1-c1ccccc1	93
Cc1ccc(/C=C2/SC(=S)N(CCCC(=O)Nc3ccc(O)cc3)C2=O)cc1	86
Cc1ccc(-c2cc(C(=O)Nc3cc(C)ccc3O)no2)cc1	-183*
COc1ccc(-c2nc(CS(=O)CC(=O)NCCCN3CCCC(C)C3)c(C)o2)cc1OC (stereo not drawn)	-101*
CC1Cc2ccccc2N1c1ncnc(N)c1[N+](=O)[O-] (stereo not drawn)	69
SMILES	aSyn UTR act
Cn1cc(Br)c(C(=O)Nc2ncc(Br)s2)n1	-147*
Cc1ccc(OC(=O)COc2ccccc2C)c(-n2nc3ccccc3n2)c1	-233*
CC(=O)Oc1ccccc1/C=C/c1nc2ccccc2c(=O)o1	66
Nc1nnc(C(=O)c2ccccc2N)s1	-123*
O=C(Nc1ccc2c(c1)CCC2)c1cc2ccccc2o1	-188*
Fc1ccc(Nc2nc(-c3cccnc3)cs2)cc1	-265*
Cc1ccc(-c2ccc(SCC(=O)Nc3ccc4c(c3)OCCO4)nn2)cc1	-98*
Cc1ccccc1-c1nnc(SCc2ccc(F)cc2)o1	-126*
C/C(=N\NC(=O)c1cc(O)ccc1O)c1cccc(NC(=O)c2ccc(Cl)cc2)c1	-99*
COc1ccccc1C(=O)NC(=O)Nc1cccc(Cl)c1	-129*
Cc1ccc(Nc2nc3ccccc3c(=O)[nH]2)cc1C	-195*
O=C(Nc1ccc([N+](=O)[O-])cc1)c1ccccc1F	-154*
Nc1c(-c2ccccc2)cnn1-c1cccc([N+](=O)[O-])c1	-92*
CCc1ccccc1NC(=S)N=Nc1c(O)n(C)c2ccc(S(=O)(=O)N3CCOCC3)cc12	80
COc1ccc(Nc2nc(CC(C)=O)ns2)cc1	-109*
CCOC(=O)N1CCN(C(=O)c2ccc3c(c2)sc2nc(-c4ccccc4)cn23)CC1	-109*
CC(=O)Nc1ccc(/C=C/c2ccc3c([N+](=O)[O-])cccc3n2)cc1	-164*
c1ccc(Oc2cc(-n3cccn3)ncn2)cc1	-140*
O=C(N/N=C/c1sc(=O)n(-c2ccccc2)c1Cl)c1ccccc1	-84*
O=C(CCN1C(=O)/C(=C\c2ccccc2F)SC1=S)N1CCCCC1	-117*
N/C(=N\OC(=O)C1CCCCC1)c1ccc(Br)cc1	-217*
O=C(O)CC(C(=O)O)n1nc(-c2ccccc2)cc1-c1ccccc1 (stereo not drawn)	-77*
CC(C)(C)CC(=O)Nc1ccc(-c2cn3cccnc3n2)cc1	-80*
C/C(=N\Nc1cccc(Cl)c1)c1ccncc1	-117*
COc1ccc2c(c1)O[C@H](c1ccc3c(c1)OCO3)[C@@H](O)C2=O	-86*
SMILES	aSyn UTR act
CCc1nnc(NC(=O)CSc2ccc(-c3ccc(C)cc3)nn2)s1	-70*
N/C(=N\OC(=O)c1ccccc1Cl)c1ccncc1	-107*
CCc1ccc(/C=C2/C(=O)N(C)C(=S)N2CC(=O)OC)s1	-81*
CC(=O)c1cccc(OCc2cc(C(=O)N3CCSCC3)no2)c1	-152*
O=C(O)c1ccccc1-c1ccccc1C(=O)Nc1ccc(-c2nc3cc(Cl)ccc3o2)cc1	-77*
COc1cccc(NC(=O)C2=COCCO2)c1	-64*
NC1=NC(=O)/C(=C\c2cc([N+](=O)[O-])ccc2Cl)S1	-95*
C/C(=N\NC(=O)c1ccccc1)c1ccc(C)c([N+](=O)[O-])c1	-109*
COc1cc(NC(=O)Cn2ncc(Cl)c(Cl)c2=O)c(C)cc1[N+](=O)[O-]	121
O=C(/C=C/c1c(F)cccc1Cl)Nc1nc2ccccc2[nH]1	-314*
O=[N+]([O-])c1ccccc1CSc1nnc2ccccn12	-121*
O=C(Cc1ccc(S(=O)(=O)N2CCOCC2)s1)Nc1ccc(N2CCOCC2)cc1	-99*
Cc1cc(O)c(C)c(O)c1/C=N/NC(=O)c1cccnc1	69
COc1cc(Cl)ccc1OCc1cc(C(=O)N2C[C@@H]3CCC[C@H]2C3)no1	-176*
O=C(/C=C/c1ccco1)Nc1ccc2c(c1)OCO2	-188*
COc1cc(/C=N/Nc2nc(-c3ccc(S(=O)(=O)N(C)C)cc3)cs2)ccc1O	-78*
Cc1cc(/C=C(\C#N)C(=O)NCc2cccs2)c(C)n1-c1ccccc1F	-240*
Cc1cc(C)cc(N=c2c([N+](=O)[O-])nn(-c3cccc(Cl)c3)n2O)c1	-66*
O=C(C[n+]1cn(C(F)F)c2ccccc21)c1ccc(OC(F)F)cc1	-129*
CC1(C)Cc2nc3sc(C(=O)NCCCO)c(N)c3cc2CO1	-69*
COc1cc(/C=C2\COC/C(=C\c3ccc(O)c(OC)c3)C2=O)ccc1O	103
O=C(Nc1cccc(F)c1)Nc1ccccn1	-153*
Cc1ccc(NC(=O)C(=O)c2c[nH]c3ccccc23)cc1	-169*
Cc1ccc(C(=O)c2oc3ccccc3c2N)cc1	-66*
CCOC(=O)c1csc(-c2ccc([N+](=O)[O-])cc2)n1	-67*
SMILES	aSyn UTR act
COc1ccc(-n2nc([N+](=O)[O-])c(=NCc3ccco3)n2O)cc1	-83*
Cc1c(C(=O)/C=C/c2cccs2)oc2ccc(F)cc12	-202*
O=C1C2C3C=CC(C4CC34)C2C(=O)N1/N=C/c1c[nH]c2ccccc12 (stereo not drawn)	-141*
CCOC(=O)c1ccc(NC(=O)C23CCC(C)(C(=O)O2)C3(C)C)cc1 (stereo not drawn)	-106*
Cc1ccc(CNc2ccc(Cl)cc2[N+](=O)[O-])cc1	-76*
O=C(N/N=C/c1c[nH]c2ccccc12)c1sc2ccccc2c1Cl	-69*
Nc1nc(NCCOCCO)nc(NC2CCCCC2)c1[N+](=O)[O-]	68
COc1ccc(C)c2sc(N(CCCN(C)C)C(=O)c3ccc(S(=O)(=O)N4CCc5ccccc5C4)cc3)nc12	91
C/C(N)=C(/C#N)C(=O)CSc1nn(-c2ccc(Cl)cc2)c(=S)s1	-74*
Cc1cc(C)nc(SCc2ccc(C(=O)N/N=C/c3cccc(O)c3O)cc2)n1	70
COc1cccc2c1OCC(C(=O)Nc1nccs1)=C2	-122*
COc1ccc(-c2cc(C(=O)Nc3cc(C)on3)no2)cc1	-71*
S=C(NCCc1ccccc1)NCc1cccs1	-74*
